Reference: PubChem BioAssay (Tox21)
Records with an inconclusive call do not appear. Active and inactive are the calls of the source. Unless noted, the call rests on the fitted dose curve; in most records, active means well fitted curve in the direction sought with a large enough effect in the repeat runs; inconclusive means weak or mixed curves; inactive means no such curve, though single readings can be large; an effect the other way counts as inactive or inconclusive.

Assays:
[1] = qHTS assay for small molecule agonists of the p53 signaling pathway (AID 651631; calls by dose curve; further: nearly all actives have a fitted effect of over 15% in size)
How it was run: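 HCT-116 p53RE-bla reporter line, 16 h compound treatment at 37 °C, then fluorescence after 2 h with B/G FRET substrate.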

[2] = qHTS assay for small molecules that induce genotoxicity in human embryonic kidney cells expressing luciferase-tagged ATAD5 (AID 651632); further: nearly all actives have a fitted effect of over 15% in size
How it was run: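 Cells were seeded at 2,000 per well, dosed with compound, and incubated 16 hr at 37C in 5% CO2. Luciferase activity was then quantified after a 30 min room-temperature incubation with Amplite.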

[3] = qHTS assay for small molecule agonists of the p53 signaling pathway - cell viability (AID 651633; calls by dose curve;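 further: p53RE-bla HCT reporter cells with a stable beta-lactamase p53 reporter; series mostly up to about 83 µM; nearly all actives have a fitted effect of over 30% in size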)
How it was run: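 p53RE-bla cells, seeded at 4,000 per well and rested 5 h at 37 C/5% CO2, received compounds in DMSO for 16 h at 37 C. CellTiter-Glo was then added, and luminescence was read after 30 min at room temperature to gauge cytotoxicity.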

[4] = qHTS assay for small molecules that induce genotoxicity in human embryonic kidney cells expressing luciferase-tagged ATAD5 - cell viability (AID 651634; calls by dose curve; further: nearly all actives have a fitted effect of over 25% in size)
How it was run: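 Cells (HEK293T, luciferase-tagged ATAD5) are seeded at 2,000 per well, dosed with compound or DMSO vehicle, and incubated 15.5 hr at 37C and 5% CO2. CellTiter-Fluor is added for 30 min before fluorescence is measured.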

[5] = qHTS assay for small molecule disruptors of the mitochondrial membrane potential - cell viability (AID 720634; calls by dose curve;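 further: human HepG2 liver cancer cells; series mostly up to about 83 µM; nearly all actives have a fitted effect of over 20% in size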)
How it was run: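 Cytotoxicity was measured by ATP quantitation in HepG2 wells that had first been treated with compound for 1 hr and stained with m-MPI dye; CellTiter-Glo incubation was 30 min at room temperature.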

[6] = qHTS assay for small molecule disruptors of the mitochondrial membrane potential (AID 720635)
How it was run: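 HepG2 cells (2,000/well) attached overnight at 37C, then took compound for 1 hr at 37C, 5% CO2. Mito-MPS dye was added for 30 min; fluorescence was read at 490/535 nm (monomers) and 540/590 nm (aggregates).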

[7] = qHTS assay to test for compound auto fluorescence at 590 nm (red) in HepG2 cells (AID 720674)
How it was run: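 Intrinsic compound fluorescence in the red window (Ex/Em 540/590 nm) is measured in attached HepG2 cells exposed for 1 hr, DMSO vehicle as baseline, benchmarked to Rose Bengal sodium.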

[8] = qHTS assay to test for compound auto fluorescence at 535 nm (green) in HepG2 cells (AID 720675)
[9] = qHTS assay to test for compound auto fluorescence at 460 nm (blue) in HEK293 cells (AID 720678)
How it was run: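 Blue-channel (Ex/Em 405/460 nm) intensity measured in HEK293 cultures after overnight compound exposure at 37C; signal expressed relative to triamterene. Cells plated 2,000 per well in 10% dialyzed FBS medium and allowed 4-5 hr to attach.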

[10] = qHTS assay to test for compound auto fluorescence at 590 nm (red) in HEK293 cells (AID 720679)
How it was run: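 Red-channel autofluorescence (Ex/Em 540/590 nm; Rose Bengal sodium reference) was measured after overnight 37C, 5% CO2 exposure of attached HEK293 cells, 2,000 per well in medium with 10% dialyzed FBS.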

[11] = qHTS assay to test for compound auto fluorescence at 535 nm (green) in HEK293 cells (AID 720680)
[12] = qHTS assay to test for compound auto fluorescence at 590 nm (red) in HEK293 cell free culture (AID 720683)
How it was run: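 Tox21 10K library compounds were pinned into cell-free DMEM with 10% FBS and fluorescence was read at excitation 540 nm. Activity is expressed as Rose Bengal sodium equivalency.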

[13] = qHTS assay to test for compound auto fluorescence at 590 nm (red) in HepG2 cell free culture (AID 720684)
How it was run: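 Readout: intrinsic compound fluorescence at 590 nm emission after 540 nm excitation, scaled to Rose Bengal sodium. Matrix was cell-free MEM with 10% FBS; DMSO vehicle wells served as control.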

[14] = qHTS assay to test for compound auto fluorescence at 460 nm (blue) in HepG2 cell free culture (AID 720685)
How it was run: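 Cell-free plates of MEM plus 10% FBS received 23 nL compound or DMSO vehicle; blue-channel (405/460 nm) intensity scored against triamterene as reference fluorophore.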

[15] = qHTS assay to test for compound auto fluorescence at 535 nm (green) in HepG2 cell free culture (AID 720686)
[16] = qHTS assay to test for compound auto fluorescence at 460 nm (blue) in HepG2 cells (AID 720687)
How it was run: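 Cells (2,000/well in MEM with 10% FBS) attached overnight at 37 C, then were exposed to compound or DMSO for 1 hr at 37 C, 5% CO2. Fluorescence read at Ex/Em 405/460 nm, expressed as triamterene-equivalent signal.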

[17] = qHTS assay to test for compound auto fluorescence at 535 nm (green) in HEK293 cell free culture (AID 720682)
How it was run: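 Steps: dispense DMEM/10% FBS into empty wells; pin in compound or DMSO; measure fluorescence at 485/535 nm. Values are fluorescein equivalents.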

[18] = target: Glucocorticoid receptor (Homo sapiens) (UniProt P04150); assay: qHTS assay to identify small molecule agonists of the glucocorticoid receptor (GR) signaling pathway (AID 720691; active means well fitted activation curve with a large enough effect in the signal ratio in the repeat runs, not every such curve was filed as active; the % refers to the signal ratio)
Sequence of Glucocorticoid receptor (Homo sapiens) (P04150 whole entry, looked up): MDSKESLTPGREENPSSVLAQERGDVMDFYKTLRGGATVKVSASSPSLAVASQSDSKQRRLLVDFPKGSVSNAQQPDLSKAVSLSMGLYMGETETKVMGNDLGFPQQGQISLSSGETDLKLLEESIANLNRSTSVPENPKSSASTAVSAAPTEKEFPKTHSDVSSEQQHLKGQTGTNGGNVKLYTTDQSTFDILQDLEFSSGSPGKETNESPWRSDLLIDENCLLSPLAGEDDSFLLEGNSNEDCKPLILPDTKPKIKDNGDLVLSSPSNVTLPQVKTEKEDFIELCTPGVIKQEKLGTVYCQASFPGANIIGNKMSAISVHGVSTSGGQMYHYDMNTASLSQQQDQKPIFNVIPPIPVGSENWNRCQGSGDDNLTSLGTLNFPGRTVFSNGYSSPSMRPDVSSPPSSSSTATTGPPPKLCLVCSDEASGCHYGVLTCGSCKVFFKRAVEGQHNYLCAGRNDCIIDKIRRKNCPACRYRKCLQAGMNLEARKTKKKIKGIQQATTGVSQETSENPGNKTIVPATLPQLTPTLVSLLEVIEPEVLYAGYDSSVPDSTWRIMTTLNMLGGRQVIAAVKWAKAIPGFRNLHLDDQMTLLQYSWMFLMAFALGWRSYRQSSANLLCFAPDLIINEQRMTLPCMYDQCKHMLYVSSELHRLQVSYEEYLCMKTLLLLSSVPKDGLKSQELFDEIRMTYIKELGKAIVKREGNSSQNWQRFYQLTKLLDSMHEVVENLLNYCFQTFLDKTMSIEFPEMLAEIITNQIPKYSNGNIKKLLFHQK
How it was run: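 Steps: seed GR-bla HeLa cells, incubate 4 h at 37 C/5% CO2; pin-transfer DMSO-dissolved compounds; incubate 18 h at 37 C; add LiveBLAzer B/G FRET substrate; after 2 h at room temperature, measure fluorescence.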

[19] = target: Glucocorticoid receptor (Homo sapiens) (UniProt P04150); assay: qHTS assay to identify small molecule antagonists of the glucocorticoid receptor (GR) signaling pathway (AID 720692; active means well fitted inhibition curve with a large enough effect in the signal ratio in the repeat runs, not every such curve was filed as active; the % refers to the signal ratio)
How it was run: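 Antagonism was scored as loss of dexamethasone-driven (5 nM final) reporter signal in HeLa cells bearing a glucocorticoid response element–beta-lactamase construct, after 18 h compound exposure at 37 C and 2 h FRET substrate loading.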

[20] = qHTS assay to test for compound auto fluorescence at 460 nm (blue) in HEK293 cell free culture (AID 720681)
How it was run: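 Test compounds were pinned into cell-free culture medium (DMEM with 10% FBS) and fluorescence was read directly at Ex/Em 405/460 nm. Signals were expressed as fluorescence equivalents of triamterene, with DMSO vehicle as control.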
On the % scale 0 is the no-effect control and ±100 the full control effect.

Nc1ccc(S(=O)(=O)Nc2ccc(Cl)nn2)cc1
inactive: outcome [1] | Potency [2] | outcome [3] | Potency [4] | outcome [5] | Potency [6] | outcome [7] | outcome [8] | outcome [9] | outcome [10] | outcome [11] | outcome [12] | outcome [13] | outcome [14] | outcome [15] | outcome [16]

COC(=O)c1ccccc1C(=O)c1ccc(OCCN2CCCCC2)cc1
inactive: outcome [1] | Potency [2] | outcome [3] | Potency [4] | outcome [5] | Potency [6] | outcome [7] | outcome [8] | outcome [9] | outcome [10] | outcome [11] | outcome [17] | outcome [12] | outcome [13] | outcome [14] | outcome [15] | outcome [16]

CCOc1cc(NC(C)=O)ccc1C(=O)OC
inactive: outcome [1] | Potency [2] | outcome [3] | Potency [4] | outcome [5] | Potency [6] | outcome [7] | outcome [8] | outcome [9] | outcome [11] | outcome [17] | outcome [12] | outcome [14] | outcome [15] | outcome [16] | Potency [18] | outcome [19]

OCCN(CCO)c1cccc(Cl)c1
inactive: outcome [1] | Potency [2] | outcome [3] | Potency [4] | outcome [5] | Potency [6] | outcome [7] | outcome [8] | outcome [9] | outcome [10] | outcome [11] | outcome [20] | outcome [17] | outcome [12] | outcome [14] | outcome [15] | outcome [16]

CCCCCCCCCCCCCC
inactive: outcome [1] | Potency [2] | outcome [3] | Potency [4] | outcome [5] | Potency [6] | outcome [7] | outcome [8] | outcome [9] | outcome [11] | outcome [20] | outcome [17] | outcome [12] | outcome [13] | outcome [14] | outcome [15] | outcome [16]

CCOC(=O)c1ncn2c1CN(C)C(=O)c1cc(F)ccc1-2
inactive: outcome [1] | Potency [2] | outcome [3] | Potency [4] | outcome [5] | Potency [6] | outcome [7] | outcome [8] | outcome [9] | outcome [10] | outcome [11] | outcome [20] | outcome [17] | outcome [12] | outcome [13] | outcome [14] | outcome [15] | outcome [16]

NS(=O)(=O)c1ccc(NC(=O)CCC(=O)O)cc1
inactive: outcome [1] | Potency [2] | outcome [3] | Potency [4] | outcome [5] | Potency [6] | outcome [7] | outcome [8] | outcome [9] | outcome [10] | outcome [11] | outcome [20] | outcome [17] | outcome [12] | outcome [13] | outcome [14] | outcome [16] | outcome [19]

O=C1O[C@@H]2[C@@H](O)[C@H](O)O[C@@H]2[C@H]1O
inactive: outcome [1] | Potency [2] | outcome [3] | Potency [4] | outcome [5] | Potency [6] | outcome [7] | outcome [8] | outcome [9] | outcome [10] | outcome [11] | outcome [20] | outcome [17] | outcome [12] | outcome [13] | outcome [14] | outcome [15] | outcome [16] | outcome [19]

CC(C)CC(=O)O
inactive: outcome [1] | Potency [2] | outcome [3] | Potency [4] | outcome [5] | Potency [6] | outcome [7] | outcome [8] | outcome [9] | outcome [11] | outcome [20] | outcome [17] | outcome [12] | outcome [14] | outcome [15] | outcome [16] | Potency [18] | outcome [19]

COc1ccc(C2CNC(=O)C2)cc1OC1CCCC1 (stereo not drawn)
inactive: outcome [1] | Potency [2] | outcome [3] | Potency [4] | outcome [5] | Potency [6] | fluorescence, relative to Rose Bengal [7] -0.195% [at 18.6 µM] | fluorescence, % of fluorescein control [8] 0.104% [at 18.6 µM] | fluorescence, % of triamterene [9] 0.004% [at 18.6 µM] | fluorescence, % of fluorescent control [10] -0.255% [at 18.6 µM] | fluorescence, % of fluorescein [11] 0.0387% [at 18.6 µM] | fluorescence, % of fluorescent control [20] -0.0755% [at 18.6 µM] | activity change [17] 0.0153% [at 18.6 µM] | fluorescence, % of fluorescent control [12] -0.222% [at 18.6 µM] | fluorescence, % of fluorescent control [14] -0.0095% [at 18.6 µM] | fluorescence, % of fluorescein control [15] -0.0056% [at 18.6 µM] | fluorescence, % of fluorescent control [16] -0.0914% [at 18.6 µM] | Potency [18] | outcome [19]

COC(=O)[C@@H]1[C@H]2C[C@H]3c4[nH]c5ccccc5c4CCN3C[C@@H]2CC[C@@H]1O
inactive: outcome [1] | Potency [2] | outcome [3] | Potency [4] | outcome [5] | Potency [6] | outcome [7] | outcome [8] | outcome [9] | outcome [11] | outcome [20] | outcome [17] | outcome [12] | outcome [14] | outcome [15] | outcome [16]

CC(=O)c1sc(C)nc1C
inactive: outcome [1] | Potency [2] | outcome [3] | Potency [4] | outcome [5] | Potency [6] | outcome [7] | outcome [8] | outcome [9] | outcome [10] | outcome [11] | outcome [17] | outcome [12] | outcome [13] | outcome [14] | outcome [15] | outcome [16] | Potency [18] | outcome [19]

O=C(OCc1ccccc1)C(=O)OCc1ccccc1
inactive: outcome [1] | Potency [2] | outcome [3] | Potency [4] | outcome [5] | Potency [6] | outcome [7] | outcome [8] | outcome [9] | outcome [10] | outcome [11] | outcome [20] | outcome [17] | outcome [12] | outcome [13] | outcome [14] | outcome [15] | outcome [16] | outcome [19]

CN=C(NC#N)Nc1ccc(C2=NNC(=O)CC2C)cc1 (stereo not drawn)
inactive: outcome [1] | Potency [2] | outcome [3] | Potency [4] | outcome [5] | Potency [6] | outcome [7] | outcome [8] | outcome [9] | outcome [10] | outcome [11] | outcome [20] | outcome [17] | outcome [12] | outcome [13] | outcome [14] | outcome [15] | outcome [16]
